Compounds without any hit were thinned out: in the full panel of roughly 79,000, 15% have a hit. Active and inactive are the calls of the source. Rule as the data show it: active = growth inhibition above about 70%; inactive = the rest.
Tests used:
[1] = NCI Yeast Anticancer Drug Screen. Data for the mec2-1 strain (AID 157); details: S. cerevisiae mec2-1 strain, hits give high values
How it was run: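 Growth inhibition is read against vehicle-treated controls after compound exposure of the mec2-1 yeast strain, which is defective in DNA damage repair or cell cycle control.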

[2] = NCI Yeast Anticancer Drug Screen. Data for the rad14 strain (AID 159);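 also: 0% = growth of vehicle-treated control cultures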; details: S. cerevisiae rad14 strain growth inhibition, hits give high values
How it was run: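 Yeast cells carrying a defined DNA-repair defect were exposed to compounds, and growth inhibition was calculated relative to vehicle-treated control cultures.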

[3] = NCI Yeast Anticancer Drug Screen. Data for the sgs1 mgt1 strain (AID 161);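 also: 0% = growth of cultures given vehicle only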; details: S. cerevisiae sgs1 mgt1 strain, hits give high values
How it was run: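 Growth of a repair-deficient yeast mutant was monitored after compound treatment and expressed as inhibition relative to vehicle-treated cultures.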

[4] = NCI Yeast Anticancer Drug Screen. Data for the CLN2oe strain (AID 163);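 also: 0% = growth of vehicle-only control cultures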; details: S. cerevisiae CLN2oe strain, hits give high values
How it was run: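 Compound-treated yeast; growth vs vehicle ctrl = % inhibition. Genetically altered strain (cell-cycle control).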

[5] = NCI Yeast Anticancer Drug Screen. Data for the cln2 rad14 strain (AID 165);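 also: 0% = growth equal to vehicle treated cultures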; details: S. cerevisiae cln2 rad14 strain, hits give high values
How it was run: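 Growth inhibition, relative to vehicle-treated controls, is the read-out. The test organism is a yeast strain with defined genetic alterations, cln2 rad14.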

[6] = NCI Yeast Anticancer Drug Screen. Data for the bub3 strain (AID 167); details: S. cerevisiae bub3 mutant strain, hits give high values
How it was run: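 Compounds were applied to a genetically altered yeast strain carrying a cell-cycle control defect. Growth inhibition was scored against vehicle-treated controls.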

[7] = NCI Yeast Anticancer Drug Screen. Data for the wt2 strain (AID 169);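 also: 0% = growth of vehicle-treated yeast cultures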; details: S. cerevisiae wt2 strain growth inhibition, hits give high values
How it was run: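 Compound exposure of yeast; growth compared with vehicle controls; inhibition reported.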

[8] = NCI Yeast Anticancer Drug Screen. Data for the mlh1 strain (AID 171);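 also: 0% = growth of vehicle-treated control cultures of the same strain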; details: S. cerevisiae mlh1 strain growth inhibition, hits give high values
How it was run: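 Compounds are applied to a genetically altered yeast strain, and its growth is compared with that of vehicle-treated cultures to give percent inhibition.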

[9] = NCI Yeast Anticancer Drug Screen. Data for the sgs1 strain (AID 173);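 also: 0% = growth of vehicle-only control cultures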; details: S. cerevisiae sgs1 mutant, hits give high values
How it was run: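 Compounds applied to genetically altered yeast; growth compared with vehicle-treated cultures to give % inhibition.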

[10] = NCI Yeast Anticancer Drug Screen. Data for the mlh1 rad18 strain (AID 175); details: S. cerevisiae mlh1 rad18 strain growth inhibition, hits give high values
How it was run: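 Cells of a genetically altered yeast strain, deficient in DNA damage repair, were treated with compound. Their growth was then compared with that of vehicle-treated cultures to give inhibition.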

[11] = NCI Yeast Anticancer Drug Screen. Data for the rad18 strain (AID 177); details: S. cerevisiae rad18 mutant growth inhibition, hits give high values
How it was run: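 Compounds are applied to a repair-deficient yeast strain, and growth is compared with that of vehicle-treated cultures to give percent inhibition.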

[12] = NCI Yeast Anticancer Drug Screen. Data for the rad52 strain (AID 147);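 also: 0% = growth of vehicle-treated control cultures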; details: S. cerevisiae rad52 mutant growth inhibition, hits give high values
How it was run: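 DNA repair-defective yeast; compound exposure; growth scored against vehicle controls.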

[13] = NCI Yeast Anticancer Drug Screen. Data for the wt1 strain (AID 149);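 also: 0% = growth of vehicle-treated wt1 cultures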; details: S. cerevisiae wt1 strain (SPY 50644) growth inhibition, hits give high values
How it was run: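 Yeast wt1 strain exposed to compounds; growth inhibition measured relative to vehicle-treated controls.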

[14] = NCI Yeast Anticancer Drug Screen. Data for the rad50EPP+ strain (AID 151);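 also: 0% = growth of vehicle-treated control cultures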; details: S. cerevisiae rad50 mutant strain, hits give high values
How it was run: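 rad50EPP+ yeast treated with test compounds. Readout: growth vs vehicle control.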

[15] = NCI Yeast Anticancer Drug Screen. Data for the mgt1 strain (AID 153); details: S. cerevisiae mgt1 mutant growth inhibition, hits give high values
How it was run: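 Growth inhibition relative to vehicle controls was scored for the mgt1 yeast strain after compound exposure.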

[16] = NCI Yeast Anticancer Drug Screen. Data for the rad50 strain (AID 155);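 also: 0% = growth of vehicle-only cultures of the same strain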; details: S. cerevisiae rad50 strain growth inhibition, hits give high values
How it was run: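 Yeast carrying a defined DNA repair defect were exposed to test compounds, and growth was compared with vehicle-treated controls to give percent inhibition.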

[17] = at 5.0 µM (retest, dose inferred, filed as 0.5)
[18] = at 50.0 µM (retest, dose inferred, filed as 5.0)

Measured: growth inhibition

CC(Br)C(=O)c1ccc2cc(Br)c3ccccc3c2c1 (centres undefined)
active: [3]; [18] 76% | [3]; at 50.0 µM 74.5%
inactive: [1]; [17] -5% | [1]; at 11.0 µM 6% | [1]; at 33.0 µM 6% | [1]; [18] 12% | [1]; at 50.0 µM 27.4% | [1]; at 100.0 µM 16% | [2]; at 1.2 µM 0% | [2]; at 3.7 µM -1% | [2]; at 11.0 µM 0% | [2]; at 33.0 µM -5% | [2]; at 100.0 µM 17% | [3]; [17] 2% | [4]; at 1.2 µM -4% | [4]; at 3.7 µM -2% | [4]; at 11.0 µM -7% | [4]; at 33.0 µM -4% | [4]; at 100.0 µM -1% | [5]; [17] -24% | [5]; [18] -32% | [5]; at 50.0 µM 26.5% | [6]; at 1.2 µM -7% | [6]; at 3.7 µM -1% | [6]; [17] -10% | [6]; at 11.0 µM 3% | [6]; at 33.0 µM 2% | [6]; [18] 23% | [6]; at 50.0 µM 58% | [6]; at 100.0 µM -3% | [7]; at 1.2 µM -3% | [7]; at 3.7 µM -1% | [7]; at 11.0 µM -1% | [7]; at 33.0 µM 3% | [7]; at 100.0 µM 4% | [8]; at 1.2 µM 4% | [8]; at 3.7 µM 4% | [8]; at 11.0 µM 6% | [8]; at 33.0 µM -11% | [8]; at 100.0 µM 17% | [9]; at 1.2 µM 3% | [9]; at 3.7 µM 8% | [9]; at 11.0 µM 14% | [9]; at 33.0 µM 17% | [9]; at 100.0 µM 17% | [10]; [17] 9% | [10]; [18] 38% | [10]; at 50.0 µM 68.3% | [11]; at 1.2 µM 5% | [11]; at 3.7 µM 5% | [11]; at 11.0 µM 17% | [11]; at 33.0 µM 18% | [11]; at 100.0 µM 22%

O=C1C2C=CC1C1C(=O)OC(=O)C21 (centres undefined)
active: [16]; [18] 77% | [16]; at 50.0 µM 83.2% | [1]; at 50.0 µM 90.8% | [3]; at 50.0 µM 89.2% | [5]; at 50.0 µM 91.8% | [6]; at 50.0 µM 89.8% | [10]; at 50.0 µM 82.9%
inactive: [12]; at 1.2 µM -18% | [12]; at 3.7 µM -15% | [12]; at 11.0 µM -8% | [12]; at 33.0 µM -14% | [12]; at 100.0 µM -24% | [13]; at 1.2 µM -50% | [13]; at 3.7 µM -45% | [13]; at 11.0 µM -45% | [13]; at 33.0 µM -52% | [13]; at 100.0 µM -51% | [14]; at 1.2 µM -17% | [14]; at 3.7 µM -21% | [14]; at 11.0 µM -20% | [14]; at 33.0 µM -11% | [14]; at 100.0 µM -45% | [15]; at 1.2 µM -29% | [15]; at 3.7 µM -13% | [15]; at 11.0 µM -6% | [15]; at 33.0 µM -17% | [15]; at 100.0 µM -28% | [16]; at 1.2 µM -3% | [16]; at 3.7 µM -2% | [16]; [17] 49% | [16]; at 11.0 µM 16% | [16]; at 33.0 µM 13% | [16]; at 100.0 µM -2% | [1]; at 1.2 µM -54% | [1]; at 3.7 µM -52% | [1]; [17] 48% | [1]; at 11.0 µM -44% | [1]; at 33.0 µM -51% | [1]; [18] 58% | [1]; at 100.0 µM -45% | [2]; at 1.2 µM -57% | [2]; at 3.7 µM -44% | [2]; at 11.0 µM -48% | [2]; at 33.0 µM -48% | [2]; at 100.0 µM -43% | [3]; [17] 1% | [3]; [18] -6% | [4]; at 1.2 µM -8% | [4]; at 3.7 µM -6% | [4]; at 11.0 µM -24% | [4]; at 33.0 µM -27% | [4]; at 100.0 µM -25% | [5]; [17] 61% | [5]; [18] 25% | [6]; at 1.2 µM -19% | [6]; at 3.7 µM -10% | [6]; [17] 33% | [6]; at 11.0 µM -22% | [6]; at 33.0 µM -7% | [6]; [18] 14% | [6]; at 100.0 µM -23% | [7]; at 1.2 µM -25% | [7]; at 3.7 µM -9% | [7]; at 11.0 µM -35% | [7]; at 33.0 µM -32% | [7]; at 100.0 µM -34% | [8]; at 1.2 µM -45% | [8]; at 3.7 µM -53% | [8]; at 11.0 µM -39% | [8]; at 33.0 µM -64% | [8]; at 100.0 µM -55% | [9]; at 1.2 µM -28% | [9]; at 3.7 µM -31% | [9]; at 11.0 µM -34% | [9]; at 33.0 µM -20% | [9]; at 100.0 µM -39% | [10]; [17] 53% | [10]; [18] 41% | [11]; at 1.2 µM -23% | [11]; at 3.7 µM -2% | [11]; at 11.0 µM 3% | [11]; at 33.0 µM -28% | [11]; at 100.0 µM -10%

O=C(N=Nc1ccccc1Cl)NNc1ccccc1Cl
inactive: [12]; at 1.2 µM 25% | [12]; at 3.7 µM 19% | [12]; at 11.0 µM 13% | [12]; at 33.0 µM 28% | [12]; at 100.0 µM 26% | [13]; at 1.2 µM 4% | [13]; at 3.7 µM 2% | [13]; at 11.0 µM 0% | [13]; at 33.0 µM 5% | [13]; at 100.0 µM 6% | [14]; at 1.2 µM 17% | [14]; at 3.7 µM 19% | [14]; at 11.0 µM 26% | [14]; at 33.0 µM 39% | [14]; at 100.0 µM 20% | [15]; at 1.2 µM -5% | [15]; at 3.7 µM -5% | [15]; at 11.0 µM 3% | [15]; at 33.0 µM -18% | [15]; at 100.0 µM -2% | [16]; at 1.2 µM 8% | [16]; at 3.7 µM 8% | [16]; [17] -15% | [16]; at 11.0 µM -15% | [16]; at 33.0 µM 14% | [16]; [18] 16% | [16]; at 50.0 µM 44.5% | [16]; at 100.0 µM 13% | [1]; at 1.2 µM -1% | [1]; at 3.7 µM 1% | [1]; [17] -15% | [1]; at 11.0 µM 7% | [1]; at 33.0 µM 6% | [1]; [18] 38% | [1]; at 50.0 µM 21.1% | [1]; at 100.0 µM 12% | [2]; at 1.2 µM -3% | [2]; at 3.7 µM -9% | [2]; at 11.0 µM -2% | [2]; at 33.0 µM 5% | [2]; at 100.0 µM 11% | [3]; [17] -18% | [3]; [18] 8% | [3]; at 50.0 µM 26.8% | [4]; at 1.2 µM 7% | [4]; at 3.7 µM -3% | [4]; at 11.0 µM 6% | [4]; at 33.0 µM 22% | [4]; at 100.0 µM 27% | [5]; [17] -25% | [5]; [18] 45% | [5]; at 50.0 µM 47.1% | [6]; at 1.2 µM 2% | [6]; at 3.7 µM 18% | [6]; [17] -40% | [6]; at 11.0 µM 13% | [6]; at 33.0 µM 15% | [6]; [18] 69% | [6]; at 50.0 µM 49.1% | [6]; at 100.0 µM 11% | [7]; at 1.2 µM 0% | [7]; at 3.7 µM 0% | [7]; at 11.0 µM 3% | [7]; at 33.0 µM 7% | [7]; at 100.0 µM 8% | [8]; at 1.2 µM 0% | [8]; at 3.7 µM -4% | [8]; at 11.0 µM 2% | [8]; at 33.0 µM 5% | [8]; at 100.0 µM 4% | [9]; at 1.2 µM 9% | [9]; at 3.7 µM 5% | [9]; at 11.0 µM 9% | [9]; at 33.0 µM 21% | [9]; at 100.0 µM 19% | [10]; [17] -7% | [10]; [18] 41% | [10]; at 50.0 µM 21.6% | [11]; at 1.2 µM 16% | [11]; at 3.7 µM 13% | [11]; at 11.0 µM 8% | [11]; at 33.0 µM 3% | [11]; at 100.0 µM 7%

Reference: PubChem BioAssay (NCI)
